Laboratory results taken from ChEMBL document CHEMBL4513216, “Probing the Open Global Health Chemical Diversity Library for Multistage-Active Starting Points for Next-Generation Antimalarials” (ACS Infect Dis, 2020).
Screen size: about 69,000 compounds; about 8,600 (12%) showed an effect of 50% or more. This excerpt belongs to a sample that is enriched for strong results.

system: Plasmodium berghei; assay: Screen against P. berghei liver stage (PbLuc), transformed with Luciferase, at 10uM; assay type: functional, HepG2; settings: tested at 10 uM

Row | Structure (SMILES) | INHIBITION
1 | Cc1cccc(CN2CCC3(CCCN(Cc4cnn(C)c4)C3)C2)n1 (centres undefined) | 64.7%
2 | CCOCC1CN(C(=O)c2ccco2)Cc2cnn(C)c21 (centres undefined) | 18.4%
3 | N[C@H]1CN(C(=O)CCc2ccccn2)C[C@@H]1c1ccccc1 | 37.6%
4 | c1cnnc(NCC2CN(Cc3ccon3)CCO2)c1 (centres undefined) | 50.5%
5 | Cc1n[nH]c(C)c1Sc1ccccc1NC(=O)N1CCOCC(O)C1 (centres undefined) | 25.4%
6 | CC(C)N(C)C(=O)C1=NOC2(CCN(C(=O)c3ccncc3)C2)C1 (centres undefined) | 3.47%
7 | Cc1cc(C)cc(OCC(=O)N2CCC2)c1 | -5.22%
8 | O=C1CCC(C(=O)Nc2ccc(=O)n(Cc3ccc(Cl)c(Cl)c3)c2)N1 (centres undefined) | -20.5%
9 | CN(C)CCN1CCOCC2(C1)CN(Cc1ccsc1)CCO2 (centres undefined) | 25.6%
10 | O=C(Cc1cccnc1)N1CCC2(CCN(C3CCOC3)CC2)C1 (centres undefined) | -1.83%
11 | COc1cc2c(cc1OC)CN(C(=O)NCC1CCCO1)CC2 (centres undefined) | 18.9%
12 | CC1CCN(C(=O)NCCc2cc(F)ccc2F)C1 (centres undefined) | -21.2%
13 | COc1ccccc1OCCN1CCCCC1Cn1cncn1 (centres undefined) | 79.5%
14 | COCCC(=O)N1CC2(CCN(Cc3ccncc3)CC2)C1 | 47.4%
15 | O=C1CCCN1Cc1noc(-c2ccc(Cl)cc2)n1 | -66%
16 | CSc1nccc(N2CCC3(CCCN(Cc4cccc(C)c4)C3)C2)n1 (centres undefined) | 69.9%
17 | COc1cccc2c1OCC(NCCc1cnn(-c3ccccc3)c1)C2 (centres undefined) | 77.6%
18 | CCSc1cc(C(=O)NCCNC(=O)Cc2ccccc2)ccn1 | 26.9%
19 | Cc1cc(N2CCCC(O)(CN(C)C(=O)CCN)C2)c2cnccc2n1 (centres undefined) | -6.88%
20 | O=C(NC[C@@H]1CCCO1)c1ccc(S(=O)(=O)N[C@@H]2CCNC2)cc1 | 2.55%
21 | CC(=O)N1CCC(CCc2ccnc(NC(=O)c3ccccn3)c2)CC1 | 21.95%
22 | OC(COCc1ccccc1)CN1CCC(Cn2cccn2)CC1 (centres undefined) | 43.5%
23 | COc1cccc(C(=O)N2CCc3nc(C4CCCN4)ncc3C2)c1 (centres undefined) | 59.3%

Row | Structure (SMILES) | INHIBITION
24 | c1cnnc(N2CCCC(NCc3cccc4c3OCCO4)C2)c1 (centres undefined) | -12.2%
25 | CCCS(=O)(=O)N1C[C@@H](c2nc(C)no2)C[C@H]2OCC[C@H]21 | 33%
26 | CCN1CCN(c2ccccc2NC(=O)N(C)C2CCSC2)CC1 (centres undefined) | 74.9%
27 | Cn1c(=O)[nH]c2cc(C(=O)OCCCn3ccccc3=O)ccc21 | 60%
28 | COCC1c2c(cnn2CC2CC2)CCN1Cc1ccc(OC)cc1 (centres undefined) | 53.1%
29 | CCn1ncc2c(C(F)(F)F)cc(-c3cnn(C)c3)nc21 | 19.55%
30 | CC(=O)NC1CCN(c2ccnc(C3CCNCC3)c2)CC1 | 2.55%
31 | CC1CCN(C(=O)[C@H]2C[C@@H]3CCN(CC4CCOCC4)C[C@H]3O2)CC1 | -7.24%
32 | CC(C)=CCN1C[C@@H](C(=O)O)C[C@H](C(=O)Nc2ccc(C)nc2)C1 | 28.5%
33 | CNC(=O)c1c(C)cccc1NCc1nnc(C2CC2)o1 | 24.3%
34 | Cc1ccc(N2CCN(C)c3ncccc3C2)nn1 | 48.2%
35 | Cc1ncc2c(c1CNC(=O)C1(C)CCCO1)CCNC2 (centres undefined) | 56.3%
36 | Cc1noc(C)c1CN1CCc2ncnc(-c3cnn(C)c3)c2CC1 | 43%
37 | Cc1noc(CN(C)Cc2ccc3c(c2)OCO3)n1 | 19.2%
38 | O=C(C1CC=CC1)N1C[C@H]2CN(Cc3ccncc3)C(=O)[C@H]2C1 | 56.6%
39 | CN1CCC2(CCN(S(=O)(=O)c3ccc(-c4cnco4)s3)CC2)C1 | 28.4%
40 | NC(=O)CC1CCCN(c2cncc(SCc3ccccc3)n2)C1 (centres undefined) | -13.7%
41 | COCC1CN(S(=O)(=O)N(C)C)Cc2ncn(CC3CC3)c21 (centres undefined) | 5.56%
42 | CNS(=O)(=O)c1ccc(CNC(=O)NCC2CCCO2)cc1 (centres undefined) | 0.932%
43 | COCCNC(=O)Cn1cc(NC(=O)c2cc(Cl)c(Cl)n2C)cn1 | 12.9%
44 | CCC(=O)NS(=O)(=O)c1cccnc1Nc1cccc(Cl)c1Cl | 42.6%
45 | O=C(NCc1cccnc1-n1cncn1)c1ccc2c(c1)CCO2 | -0.113%
46 | Cn1ccnc1CCNS(=O)(=O)c1cccnc1 | 38.6%

Row | Structure (SMILES) | INHIBITION
47 | Cn1cnc2c1CCN(CCCOc1ccc(S(C)(=O)=O)cc1)C2 | 49%
48 | Cc1ccc(-n2nnc(C(=O)NCCS(N)(=O)=O)c2C2CC2)cc1 | 58.5%
49 | OC1COCCN(Cc2cc(-c3ccccc3OC(F)(F)F)no2)C1 (centres undefined) | -26.1%
50 | O=C(Cc1ccc2c(c1)CCO2)N1CCCC1Cn1cccn1 (centres undefined) | 31.6%
51 | CCOC(=O)N1CCC(NC(=O)c2cccc(C3CCCNC3)c2)CC1 (centres undefined) | 9.72%
52 | Cc1cccc(-c2nnn3c2COC(CNS(=O)(=O)C2CC2)C3)c1 (centres undefined) | 44.8%
53 | c1cc(CN2CCc3nc(N4CCOCC4)nc(NC4CC4)c3C2)co1 | -15.3%
54 | c1ccc(OC2COC3(CCN(Cc4ccccn4)CC3)C2)cc1 (centres undefined) | 81.2%
55 | CC(C)C[C@@H](CO)n1cc(-c2cnc(-c3ccco3)nc2)nn1 | -6.83%
56 | N#Cc1csc(CNCCOc2ncccc2Cl)c1 | -23.2%
57 | Cc1nc(COC[C@@H]2CCC[C@@]23CN(C)CCO3)cs1 | 48.6%
58 | Cc1nc(C)n(CC2CCCN2CCC(=O)NC2CCCC2)n1 (centres undefined) | -38.7%
59 | Cc1nc(-c2ccc(C(=O)O)cc2)cc(C2CCN(C(C)C)CC2)n1 | 26.3%
60 | CCc1cc(O)n2nc(C3CCCN3C(=O)c3ccccn3)cc2n1 (centres undefined) | 18.85%
61 | N#Cc1ccc(C(=O)N2CCn3c(Cn4cccn4)cnc3C2)cc1 | 7.11%
62 | O=C(Cc1cccnc1)N1CCC(OCc2ccccc2)CC1 | 7.84%
63 | O=C1COC2(COCCN(Cc3cccnc3)C2)CN1c1ccoc1 (centres undefined) | 12.2%
64 | Cn1cc(-c2nc(CN3CCCCC3Cn3cncn3)cs2)cn1 (centres undefined) | -91.6%
65 | CN(C)C(=O)c1ccc2ccc(N3CCN(CC4CC4)CC3)n2c1 | 38.3%
66 | NS(=O)(=O)N1CCc2ccc(NC(=O)Cc3ccccc3F)cc21 | 54.4%
67 | Cc1oc(-c2ccsc2)nc1CN1CCCC(c2ccnn2C)C1 (centres undefined) | 66.3%
68 | CC(=O)NCc1nnc2n1CCN(c1ncnc3c1CCC3)CC2 | 56.1%
69 | CCn1nc(C)cc1C(=O)NCc1noc(C(C)(C)C)n1 | 27.5%

Row | Structure (SMILES) | INHIBITION
70 | O=S(=O)(c1ccc(F)cc1)N1CCN(CCCn2ccnc2)CC1 | -49.3%
71 | Cc1cccc(N2CC3(CCN(S(=O)(=O)c4cccs4)C3)CC2=O)c1 (centres undefined) | -4.82%
72 | CN(C)C(=O)c1ccc(C2CCCN2C(=O)c2cccc3c2OCC3)s1 (centres undefined) | 81.1%
73 | CN(C)c1ncccc1CNS(=O)(=O)c1cc(F)ccc1F | -27.8%
74 | Cc1ccc(OCCN2CCN(Cc3cnn(CCO)c3)CC2)cc1 | 22.25%
75 | CN1CCN(C(=O)[C@H]2C[C@@H]3CN(c4ncc(F)cn4)C[C@@H]3N2C)CC1 | -1.15%
76 | CN1CCN(c2nccc(-c3cncnc3C3CCCCC3)n2)CC1 | 23.4%
77 | Cn1cc(C[C@H]2[C@H](O)CCN2CC2CC2)cn1 | 18.8%
78 | CC(C)(CO)CCCNC(=O)NC1(C)Cc2ccccc2C1 | 47.2%
79 | COc1cccc(N2CCN(Cc3cc(C)cc(F)c3)CC2=O)c1 | 11.3%
80 | N#Cc1ncn(CCC(=O)Nc2ccccc2F)n1 | -3.77%
81 | Cc1cccc(CN2CC[C@H]3OCC[C@@]3(C(=O)N3CCOCC3)C2)n1 | 12.6%
82 | O=C(c1cscn1)N1CC[C@]2(C[C@@H](OCCN3CCCC3)CO2)C1 | 43.2%
83 | CC(C)(C)n1ncc(NCC(O)c2ccccc2)c(Cl)c1=O (centres undefined) | 77.7%
84 | CCN(C)C(=O)c1ccnn1-c1ccc2ccccn12 | 51.2%
85 | CC(CNC(=O)Nc1ccc(F)cc1Br)N1CCOCC1 (centres undefined) | 46.6%
86 | Cc1ncsc1C(=O)N1CCN(CCC(C)C)CC1 | 53.7%
87 | CCc1cc(N(C)CCc2c(C)n[nH]c2C)ncn1 | 23%
88 | CCS(=O)(=O)CCSc1ccc(Cl)cc1 | 18.6%
89 | CCOCC1CN(Cc2cnn(C)c2)Cc2ncn(C)c21 (centres undefined) | 36.9%
90 | Cc1ccc(N2CC[C@@H]3O[C@@H](c4ccncn4)C[C@H]3C2)nn1 | 37.8%
91 | O=C(Nc1ccccc1)c1cc2n(n1)CCCN(C(=O)c1ccc[nH]1)C2 | 28.5%
92 | CN1CCN(Cc2cnc3n2CCN(C(=O)c2ccoc2)C3)CC1 | 59%

Row | Structure (SMILES) | INHIBITION
93 | O=C(Cc1cccs1)N1C[C@@H]2CN(Cc3ccoc3)CCO[C@@H]2C1 | 24.1%
94 | CC(=O)c1cccc(NC(=O)CCn2nc(-c3cccs3)oc2=O)c1 | 29.2%
95 | Cc1cnc(C(=O)N2CCCC(n3nc(C)nc3C)C2)cn1 (centres undefined) | 7.12%
96 | Cc1nc(CNC2CCc3nc(C(C)C)nn3C2)oc1C (centres undefined) | 75.2%
97 | Cc1ccc(-c2nc(CN3CCCC(Cn4cncn4)C3)no2)cc1 (centres undefined) | -28.3%
98 | CC(Cn1cccn1)NC(=O)Nc1nncs1 (centres undefined) | -39.7%
99 | CNc1cncc(C2CCN(S(C)(=O)=O)CC2)n1 | 12.8%
100 | CN(C(=O)c1cn(C)cn1)[C@@H]1CCC[C@@H](Oc2ccccc2)[C@@H]1O | 60.5%
101 | Cn1cnc(-c2nc(C(=O)NCC3CCCO3)c3ccccn23)c1 (centres undefined) | 4.08%
102 | COc1ccccc1C1(CNCc2cccc(C#N)c2)CCOCC1 | 20.9%
103 | CCN1CCN(CCCNC(=O)c2cc3ccc(C)cc3nc2C)CC1 | 37.2%
104 | Nc1cc2c(nn1)CCN(C(=O)CC1CCCC1)C2 | 2.26%
105 | CSc1ccc(C(CN)N2CCc3sccc3C2)cc1 (centres undefined) | 66.3%
106 | Cn1cnnc1C1CCCN(C(=O)c2cc(Cl)c(Cl)n2C)C1 (centres undefined) | -10.1%
107 | Cn1cc(S(=O)(=O)N2CCCC2Cn2ccnc2)cn1 (centres undefined) | 34.4%
108 | O=C(NCCn1ccnc1-c1cc2n(n1)CCCNC2)c1ccncc1 | 32%
109 | Cc1cc(C(=O)N2C[C@@H]3CC[C@H]2CN(C(=O)c2ccncc2)C3)cs1 | 38%
110 | Cc1cnc(CNC(=O)NCc2cccnc2N(C)C)s1 | 45.8%
111 | Cc1noc(C)c1CN1CCn2cc(CN3CCCC3)nc2C1 | -15.2%
112 | CC(C)c1nccn1-c1cccc(C2CCCN(C3CCCC3)C2)n1 (centres undefined) | 35.3%
113 | CC(C(=O)NCc1ccnc(N(C)C)c1)n1cccn1 (centres undefined) | 49.4%
114 | c1cnn(CC2CCCN2Cc2ccc(-n3cccn3)cc2)c1 (centres undefined) | 41.2%
